The panel holds about 79,000 compounds, 15% with a hit somewhere; the sample as a whole holds those more often. The source made the active and inactive calls. Rule as the data show it: active = growth inhibition above about 70%; inactive = the rest.
Test: NCI Yeast Anticancer Drug Screen. Data for the rad50 strain (AID 155);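 also: 0% = growth of vehicle-only cultures of the same strain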
Conditions: S. cerevisiae rad50 strain growth inhibition; at 5.0 µM (retest, dose inferred, filed as 0.5); stronger effect = higher value
Outline: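 Readout: growth inhibition relative to vehicle-treated cultures. Compound exposure was carried out in a genetically defined yeast strain deficient in DNA damage repair.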

Compound | growth inhibition
Cc1ccc(/C=C2\CCCC(CN3CCCCC3)C2=O)cc1 (stereo not drawn) | 23% (inactive)
Oc1ccc(CCCCCc2ccc(O)cc2)cc1 | 4% (inactive)
COC(=O)c1ccccc1CC(Cc1ccc2c(c1)CCC2)C(=O)OC (stereo not drawn) | 20% (inactive)
CN=C1NS(=O)(=O)c2ccccc21 | 2% (inactive)
CCCCC/C(=C/C=C/c1ccc(Cl)cc1)CN(C)C | 11% (inactive)
O=S(=O)(O)c1ccc2c(c1)C1C(C3C2C2(Cl)C(Cl)=C(Cl)C3(Cl)C2(Cl)Cl)C2(Cl)C(Cl)=C(Cl)C1(Cl)C2(Cl)Cl (stereo not drawn) | -7% (inactive)
Cc1ccc(S(=O)(=O)N/N=C/c2oc(-c3cccc([N+](=O)[O-])c3)c(-c3cccc([N+](=O)[O-])c3)c2[N+](=O)[O-])cc1 | 56% (inactive)
CCN(CC)C(C)(C)C(=O)/C=C/c1ccc(Cl)cc1 | -5% (inactive)
Fc1ccc(NC(=S)SCc2ccc(Cl)c(Cl)c2)c(F)c1 | 13% (inactive)
CC[C@@]1(OP(=O)(O)O)C(=O)OCc2c1cc1n(c2=O)Cc2cc3ccccc3nc2-1 | 89% (active)
CC(C)C1=CC2=CCC3C(C)(C(=O)O)CCCC3(C)C2CC1 (stereo not drawn) (tested in a mixture with another compound) | -8% (inactive)
C=CCSc1nc2ccccc2c(=O)n1Cc1ccco1 | 50% (inactive)
COC(=O)c1c(C)cccc1C1CN=NC12Cc1ccc(C)c(C)c1C2=O (stereo not drawn) | 2% (inactive)
CC(=O)N=C1N(/C=C2\C(=O)Oc3ccccc3C2=O)C(=O)/C(=C/c2cccc(Cl)c2Cl)N1C | 5% (inactive)
O=C1NC(CSSCC2NC(=O)N(c3ccccc3)C2=O)C(=O)N1c1ccccc1 (stereo not drawn) | 8% (inactive)
CCCCCCCCCCCCOP(=O)(N1CC1(C)C)N1CC1(C)C (stereo not drawn) | 4% (inactive)
Cc1cccc(/C=N/NC(=S)Nc2ccc(Cl)cc2)n1 | 6% (inactive)
CN1CCCCC1c1cc2c3ccccc3ccn2c1-c1ccccc1 (stereo not drawn) | 71% (active)
CN(Cc1ccccc1)CC(O)c1cc(-c2ccc(Cl)cc2)nc2ccccc12 (stereo not drawn) | -1% (inactive)
OC1CCN(c2c3ccccc3nc3ccccc23)CC1 | 21% (inactive)

Compound | growth inhibition
CCC1=C(c2ccc(OC(C)=O)cc2)Cc2cc(OC(C)=O)ccc21 | -14% (inactive)
Cc1cccc(C)c1NC(=O)CSC(N)=O | 4% (inactive)
c1ccc([B-](c2ccccc2)(c2ccccc2)c2ccccc2)cc1 | -3% (inactive)
[Fe+2].c1cc[cH-]c1.c1ccc(-c2ccc[cH-]2)cc1 | -4% (inactive)
O=C(CC1(O)CCCCC1)OC1CCCC1 | -1% (inactive)
OC1(c2ccccc2)c2ccccc2Sc2ccccc21 | 1% (inactive)
CC(CN(C)C)C(=O)/C=C/c1ccc(C(C)C)cc1 (stereo not drawn) | 3% (inactive)
CSc1cccc(N2C(=O)C=CC2=O)c1 | 42% (inactive)
O=c1c2ccccc2nc(-c2ccccc2)n1NC(=S)Nc1ccc(Cl)cc1[N+](=O)[O-] | -3% (inactive)
COc1ccc(OC(C)=O)c2c1CCC=CC2=O | 14% (inactive)
CC(=O)Nc1ccc2c(c1)Cc1cccc(F)c1-2 | 11% (inactive)
CCC(c1ccc(O)cc1)C(O)(CC)c1ccc(O)cc1 (stereo not drawn) | -6% (inactive)
Cn1c(-c2ccccc2)c(CCNC(=O)C2CCC2)c2ccccc21 | 18% (inactive)
FC(F)(F)c1ccccc1NC(=S)SCc1ccco1 | 1% (inactive)
O=[N+]([O-])C1=Cc2cc(Cl)ccc2OC1c1cccc2ccccc12 (stereo not drawn) | 98% (active)
NC(=O)c1c(Cl)nc2n1CCS2 | 1% (inactive)
CCCCCC(C)C1=NC(C)(C)CC(C)O1 (stereo not drawn) | -153% (inactive)
CCCCCCCCCCCCCCCCN(C)c1ccc(S(=O)(=O)O)cc1[N+](=O)[O-] | 43% (inactive)
O=C(c1cccnc1)N(C1CCCCC1)C1CCCCC1 | 3% (inactive)

Same assay, conditions: S. cerevisiae rad50 strain growth inhibition; at 50.0 µM (retest, dose inferred, filed as 5.0); stronger effect = higher value

Compound | growth inhibition
Cc1ccc(/C=C2\CCCC(CN3CCCCC3)C2=O)cc1 (stereo not drawn) | 99% (active)
Oc1ccc(CCCCCc2ccc(O)cc2)cc1 | 99% (active)
COC(=O)c1ccccc1CC(Cc1ccc2c(c1)CCC2)C(=O)OC (stereo not drawn) | 27% (inactive)
CN=C1NS(=O)(=O)c2ccccc21 | 0% (inactive)
CCCCC/C(=C/C=C/c1ccc(Cl)cc1)CN(C)C | 97% (active)
O=S(=O)(O)c1ccc2c(c1)C1C(C3C2C2(Cl)C(Cl)=C(Cl)C3(Cl)C2(Cl)Cl)C2(Cl)C(Cl)=C(Cl)C1(Cl)C2(Cl)Cl (stereo not drawn) | 80% (active)
Cc1ccc(S(=O)(=O)N/N=C/c2oc(-c3cccc([N+](=O)[O-])c3)c(-c3cccc([N+](=O)[O-])c3)c2[N+](=O)[O-])cc1 | 56% (inactive)
CCN(CC)C(C)(C)C(=O)/C=C/c1ccc(Cl)cc1 | 69% (inactive)
Fc1ccc(NC(=S)SCc2ccc(Cl)c(Cl)c2)c(F)c1 | 98% (active)
CC[C@@]1(OP(=O)(O)O)C(=O)OCc2c1cc1n(c2=O)Cc2cc3ccccc3nc2-1 | 92% (active)
CC(C)C1=CC2=CCC3C(C)(C(=O)O)CCCC3(C)C2CC1 (stereo not drawn) (tested in a mixture with another compound) | 80% (active)
C=CCSc1nc2ccccc2c(=O)n1Cc1ccco1 | 59% (inactive)
COC(=O)c1c(C)cccc1C1CN=NC12Cc1ccc(C)c(C)c1C2=O (stereo not drawn) | 31% (inactive)
CC(=O)N=C1N(/C=C2\C(=O)Oc3ccccc3C2=O)C(=O)/C(=C/c2cccc(Cl)c2Cl)N1C | 89% (active)
O=C1NC(CSSCC2NC(=O)N(c3ccccc3)C2=O)C(=O)N1c1ccccc1 (stereo not drawn) | 94% (active)
CCCCCCCCCCCCOP(=O)(N1CC1(C)C)N1CC1(C)C (stereo not drawn) | 61% (inactive)
Cc1cccc(/C=N/NC(=S)Nc2ccc(Cl)cc2)n1 | 98% (active)
CN1CCCCC1c1cc2c3ccccc3ccn2c1-c1ccccc1 (stereo not drawn) | 95% (active)
CN(Cc1ccccc1)CC(O)c1cc(-c2ccc(Cl)cc2)nc2ccccc12 (stereo not drawn) | 99% (active)
OC1CCN(c2c3ccccc3nc3ccccc23)CC1 | 85% (active)

Compound | growth inhibition
CCC1=C(c2ccc(OC(C)=O)cc2)Cc2cc(OC(C)=O)ccc21 | 64% (inactive)
Cc1cccc(C)c1NC(=O)CSC(N)=O | 22% (inactive)
c1ccc([B-](c2ccccc2)(c2ccccc2)c2ccccc2)cc1 | -6% (inactive)
[Fe+2].c1cc[cH-]c1.c1ccc(-c2ccc[cH-]2)cc1 | 29% (inactive)
O=C(CC1(O)CCCCC1)OC1CCCC1 | 0% (inactive)
OC1(c2ccccc2)c2ccccc2Sc2ccccc21 | 99% (active)
CC(CN(C)C)C(=O)/C=C/c1ccc(C(C)C)cc1 (stereo not drawn) | 89% (active)
CSc1cccc(N2C(=O)C=CC2=O)c1 | 52% (inactive)
O=c1c2ccccc2nc(-c2ccccc2)n1NC(=S)Nc1ccc(Cl)cc1[N+](=O)[O-] | 17% (inactive)
COc1ccc(OC(C)=O)c2c1CCC=CC2=O | 93% (active)
CC(=O)Nc1ccc2c(c1)Cc1cccc(F)c1-2 | 14% (inactive)
CCC(c1ccc(O)cc1)C(O)(CC)c1ccc(O)cc1 (stereo not drawn) | -9% (inactive)
Cn1c(-c2ccccc2)c(CCNC(=O)C2CCC2)c2ccccc21 | 18% (inactive)
FC(F)(F)c1ccccc1NC(=S)SCc1ccco1 | 52% (inactive)
O=[N+]([O-])C1=Cc2cc(Cl)ccc2OC1c1cccc2ccccc12 (stereo not drawn) | 83% (active)
NC(=O)c1c(Cl)nc2n1CCS2 | 0% (inactive)
CCCCCC(C)C1=NC(C)(C)CC(C)O1 (stereo not drawn) | -154% (inactive)
CCCCCCCCCCCCCCCCN(C)c1ccc(S(=O)(=O)O)cc1[N+](=O)[O-] | 67% (inactive)
O=C(c1cccnc1)N(C1CCCCC1)C1CCCCC1 | 4% (inactive)
